Each structure is given as a SMILES string. Potency and affinity values are given separately. The source made the active and inactive calls. No rule for the calls is given here.

This test in a line: mammalian cell viability reduction – secondary assay, cytotoxicity control for West Nile virus antiviral project, dose response (AID 1650). As to conditions: Mammalian host cell viability, cytotoxicity counter-screen; series mostly up to 10 µM; viability: at the top concentration. For orientation: A counterscreen serves to expose hits that act by an unwanted route or on another target.
Consider `CCN(CC)CCNc1ncnc2c1sc1nc(N3CCCC3)c3c(c12)CC(C)(C)OC3`, for which the viability – broadly, a read-out of living cells in per cent, often relative to untreated cells – is 75.2% [at 20 µM] (inactive). As to `CC(=O)OCC1O[C@@H](O[C@@H]2C[C@H]3C(C)(C)[C@H](OC(C)=O)CC[C@]3(C)[C@H]3CC[C@]45C[C@]4(CC[C@H]5[C@@H](C)C[C@@H](O)[C@H](O)C(C)(C)O)[C@@]32C)[C@H](O)[C@@H](O)[C@@H]1O` (stereo not given in full), the “viability” value is 93.6% (inactive).

On to `O=C(/C=C/c1ccc2c(c1)OCO2)Nc1ccc(Cl)cn1`, for which the “viability” value was 95.4% [at 20 µM] (inactive).

For the compound `CCOC(=O)N1CCC2(CC1)C(C#N)=C(N)OC1=C2C(=O)CCC1`, the “viability” value is 95.4% (inactive). As for `O=C(O)C1CCCN1C(=O)c1cncc(Br)c1` (stereo not given), the figure is 100% [at 20 µM] (inactive); as for `CCCN1CCN(CCCNC(=O)c2ccc3nc(N4CCC(C)CC4)sc3c2)CC1`, 84.4% (inactive). Consider `C/C(N)=C(/C#N)C(=O)COC(=O)c1cc(-c2ccc(Br)cc2)nc2ccccc12`, for which the “viability” value was 72.3% (inactive). Take `Cc1cccc2cc(CN(CCCN(C)C)C(=S)NCCc3ccccc3)c(=O)[nH]c12`: the “viability” value was 75.7% [at 20 µM] (inactive).

For the compound `CCc1ccc(-c2cc3c(=O)n(CC(=O)NCCCN4CCN(CC)CC4)nc(C)n3n2)cc1`, the “viability” value is 87.5% (inactive). Consider `CCOC(=O)c1c(CC(C)C)csc1/N=C/C1=C(O)CCCC1=O`, for which the “viability” value was 92% [at 20 µM] (inactive). As for `CCn1cc(CNCc2cn(C)nc2-c2ccc(C3CCCCC3)cc2)cn1`, the figure is 80% (inactive). Regarding `COc1ccc2[nH]c3nc(SCc4nnc(-c5ccc(C)cc5)o4)nnc3c2c1`, the “viability” value was 80.5% (inactive).

With `O=[N+]([O-])c1nn(-c2ccccc2)n(O)c1=NC1CCN(Cc2ccccc2)CC1`, the “viability” value is 83.1% [at 20 µM] (inactive). As for `C=CCn1cc(C(=O)NCCCOCC)c(=O)c2cc(S(=O)(=O)N(CC)CC)ccc21`, the figure is 84.2% (inactive).

With `CC1CCN(c2nc3ccc(C(=O)NCCCN4CCCCC4C)cc3s2)CC1` (stereo not given), the “viability” value was 78.7% (inactive). As for `O=C(CCC1CCCC1)N=C1SC2CS(=O)(=O)CC2N1Cc1ccccc1` (stereo not given), the figure is 85.2% (inactive). The value for `CCOc1ccc(NC(=O)Cn2c(=O)n(CCCC(=O)NC3CCN(Cc4ccccc4)CC3)c(=O)c3ccccc32)cc1` was 86.5% (inactive). As for `Cc1ccc(NC2=C/C(=N/S(=O)(=O)c3cccs3)c3ccccc3C2=O)cc1`, the figure is 78.3% [at 20 µM] (inactive); as for `CC1CCN(CCc2nc3cc(NC(=O)COc4ccc(Cl)cc4)ccc3n2C)CC1`, 80.5% (inactive); as for `COCCN1CCCC(CNCc2cn(C)nc2-c2ccc(Oc3ccccc3)cc2)C1` (stereo not given), 84.1% (inactive). `CCOc1ccc2nc(N3CCCC(C(=O)NCCCN4CC(C)CC(C)C4)C3)sc2c1` (stereo not given): the “viability” value is 82.6% (inactive).

Take `Brc1ccc2c(c1)CN1CCCC1=N2`: the “viability” value is 81.5% (inactive). The value for `CCn1nc(C)c(CN2CCC(C(=O)Nc3cccc(-c4cccc(F)c4)c3)CC2)c1C` was 79.2% (inactive); that for `CCOC(=O)c1c(CN2CCN(C)CC2)n(C)c2cc(Br)c(OC)cc12` was 75.1% [at 20 µM] (inactive). The value for `COc1c(O)ccc2c1CN1CCc3cc4c(cc3C1C2)OCO4` (stereo not given) was 83.5% (inactive); that for `CCC(C)NC(=O)/C(=C/c1ccco1)c1ccccc1` (stereo not given) was 95.4% (inactive). As for `COc1ccc(-c2csc(NC3OC(=O)c4ccccc43)n2)cc1` (stereo not given), the figure is 89.2% [at 20 µM] (inactive); as for `C[C@H]1[C@H](C)CC[C@]2(C(=O)O)CC[C@]3(C)C(=CC[C@@H]4[C@@]5(C)C[C@@H](O)[C@H](O)C(C)(C)[C@@H]5CC[C@]43C)[C@H]12`, 103% (inactive). With `O=C(NCCCN1CCCC1)c1ccc2c(c1)N(Cc1cccc(Cl)c1)C(=O)c1ccccc1S2=O` (stereo not given), the “viability” value was 84.1% [at 20 µM] (inactive).

For the compound `N=C1C(c2nc(-c3ccc(Cl)cc3)cs2)=C(O)CN1CCCN1CCOCC1`, the “viability” value is 92.8% (inactive). As for `CCCN(CC(=O)Nc1cccc(Br)c1)CC(=O)Nc1ccc(F)c(F)c1F`, the figure is 84.9% (inactive). Take `CC(C)(C)c1ccc(C(=O)O/N=C(\N)c2ccccc2)cc1`: the “viability” value is 90.3% [at 20 µM] (inactive). In the case of `Cc1nn(CC(=O)NCc2ccc(OC(C)C)cc2)c(=O)c2cc(-c3ccccc3)nn12`, the “viability” value is 89.4% [at 20 µM] (inactive). The value for `Cc1ccc(CN(Cc2cc3cccc(C)c3[nH]c2=O)C(=S)NCCCN(C)C)cc1` was 73.8% [at 20 µM] (inactive); that for `CCOc1ccc(/C=C/c2nc(C#N)c(NCCCN(C)C)o2)cc1` was 83.3% (inactive); that for `C/C(=N\Nc1nnc(-c2ccccc2)c(-c2ccccc2)n1)c1cccc([N+](=O)[O-])c1` was 82.4% (inactive). As to `CC1CN(C(=O)CCC(=O)NCCCN2CCC(Cc3ccccc3)CC2)c2cc(Cl)ccc2O1` (stereo not given), the “viability” value is 80.6% [at 20 µM] (inactive). The value for `O=C(Nc1ccc(F)cc1F)c1cc2ccccc2oc1=O` was 93.6% (inactive); that for `CCOC(=O)c1sc(NC(=O)Nc2ccccc2)cc1C` was 88.8% [at 20 µM] (inactive); that for `Cc1cccc(OCC(O)Cn2c(=N)n(CCN3CCCCC3)c3ccccc32)c1` (stereo not given) was 70.1% [at 20 µM] (inactive).
